Changes are numbered by the printed parent chain; changes in the protein carry UniProt numbers. In all, about 16,000 sequences were measured (“ka relative to ugcaugu”: median about 0.096, highest 2% from about 0.35 on). For the sample, the highest values were picked, then their nearest neighbours and some sequences at random.

B1: UUAGCGG (DNA:RNA)
RNA: GGGAGACCGGAAUUCAGAUUGUCCUUAGCGGUUAAAUCCCGUCGUAGCCACCA
DNA 1: CAATCTGAATTCCGGTCTCCC
DNA 2: TGGTGGCTACGACGGGATT
B2: AGAGGUC (DNA:RNA)
RNA: B1 RNA with U25A, U26G, C29G, G30U, G31C
DNA 1: CAATCTGAATTCCGGTCTCCC
DNA 2: TGGTGGCTACGACGGGATT
B3: CCAGAUU (DNA:RNA)
RNA: B1 RNA with U25C, U26C, C29A, G30U, G31U
DNA 1: CAATCTGAATTCCGGTCTCCC
DNA 2: TGGTGGCTACGACGGGATT
B4: UUCCUGU (DNA:RNA)
RNA: B1 RNA with A27C, G28C, C29U, G31U
DNA 1: CAATCTGAATTCCGGTCTCCC
DNA 2: TGGTGGCTACGACGGGATT
B5: GGACAAA (DNA:RNA)
RNA: B1 RNA with U25G, U26G, G28C, C29A, G30A, G31A
DNA 1: CAATCTGAATTCCGGTCTCCC
DNA 2: TGGTGGCTACGACGGGATT
B6: CCCAACC (DNA:RNA)
RNA: GGGAGACCGGAAUUCAGAUUGUCCCCCAACCUUAAAUCCCGUCGUAGCCACCA
DNA 1: CAATCTGAATTCCGGTCTCCC
DNA 2: TGGTGGCTACGACGGGATT
B7: GCCACAA (DNA:RNA)
RNA: B6 RNA with C25G, A29C, C30A, C31A
DNA 1: CAATCTGAATTCCGGTCTCCC
DNA 2: TGGTGGCTACGACGGGATT
B8: UGUAAGU (DNA:RNA)
RNA: B6 RNA with C25U, C26G, C27U, C30G, C31U
DNA 1: CAATCTGAATTCCGGTCTCCC
DNA 2: TGGTGGCTACGACGGGATT
B9: UCAGUAU (DNA:RNA)
RNA: B1 RNA with U26C, C29U, G30A, G31U
DNA 1: CAATCTGAATTCCGGTCTCCC
DNA 2: TGGTGGCTACGACGGGATT
B10: AUUAGAG (DNA:RNA)
RNA: B1 RNA with U25A, A27U, G28A, C29G, G30A
DNA 1: CAATCTGAATTCCGGTCTCCC
DNA 2: TGGTGGCTACGACGGGATT
B11: CCAGAGU (DNA:RNA)
RNA: B6 RNA with C27A, A28G, C30G, C31U
DNA 1: CAATCTGAATTCCGGTCTCCC
DNA 2: TGGTGGCTACGACGGGATT
B12: GUUUGUG (DNA:RNA)
RNA: B1 RNA with U25G, A27U, G28U, C29G, G30U
DNA 1: CAATCTGAATTCCGGTCTCCC
DNA 2: TGGTGGCTACGACGGGATT
B13: GUGUUUG (DNA:RNA)
RNA: B1 RNA with U25G, A27G, G28U, C29U, G30U
DNA 1: CAATCTGAATTCCGGTCTCCC
DNA 2: TGGTGGCTACGACGGGATT
B14: GUCGUGU (DNA:RNA)
RNA: B1 RNA with U25G, A27C, C29U, G31U
DNA 1: CAATCTGAATTCCGGTCTCCC
DNA 2: TGGTGGCTACGACGGGATT
B15: CGUUUUG (DNA:RNA)
RNA: B6 RNA with C26G, C27U, A28U, A29U, C30U, C31G
DNA 1: CAATCTGAATTCCGGTCTCCC
DNA 2: TGGTGGCTACGACGGGATT
B16: GUGUGUA (DNA:RNA)
RNA: B1 RNA with U25G, A27G, G28U, C29G, G30U, G31A
DNA 1: CAATCTGAATTCCGGTCTCCC
DNA 2: TGGTGGCTACGACGGGATT
B17: GUGUAUA (DNA:RNA)
RNA: B6 RNA with C25G, C26U, C27G, A28U, C30U, C31A
DNA 1: CAATCTGAATTCCGGTCTCCC
DNA 2: TGGTGGCTACGACGGGATT
B18: GAGUUUG (DNA:RNA)
RNA: B1 RNA with U25G, U26A, A27G, G28U, C29U, G30U
DNA 1: CAATCTGAATTCCGGTCTCCC
DNA 2: TGGTGGCTACGACGGGATT
B19: GUGUCGU (DNA:RNA)
RNA: B1 RNA with U25G, A27G, G28U, G31U
DNA 1: CAATCTGAATTCCGGTCTCCC
DNA 2: TGGTGGCTACGACGGGATT
B20: UUGUGUA (DNA:RNA)
RNA: B1 RNA with A27G, G28U, C29G, G30U, G31A
DNA 1: CAATCTGAATTCCGGTCTCCC
DNA 2: TGGTGGCTACGACGGGATT
B21: GUCCGAG (DNA:RNA)
RNA: B1 RNA with U25G, A27C, G28C, C29G, G30A
DNA 1: CAATCTGAATTCCGGTCTCCC
DNA 2: TGGTGGCTACGACGGGATT
B22: GAGUUGU (DNA:RNA)
RNA: B1 RNA with U25G, U26A, A27G, G28U, C29U, G31U
DNA 1: CAATCTGAATTCCGGTCTCCC
DNA 2: TGGTGGCTACGACGGGATT
B23: GUUGUGU (DNA:RNA)
RNA: B1 RNA with U25G, A27U, C29U, G31U
DNA 1: CAATCTGAATTCCGGTCTCCC
DNA 2: TGGTGGCTACGACGGGATT
B24: UAUACUA (DNA:RNA)
RNA: B1 RNA with U26A, A27U, G28A, G30U, G31A
DNA 1: CAATCTGAATTCCGGTCTCCC
DNA 2: TGGTGGCTACGACGGGATT
B25: CUUGGCU (DNA:RNA)
RNA: B6 RNA with C26U, C27U, A28G, A29G, C31U
DNA 1: CAATCTGAATTCCGGTCTCCC
DNA 2: TGGTGGCTACGACGGGATT
B26: AAGCCAC (DNA:RNA)
RNA: B6 RNA with C25A, C26A, C27G, A28C, A29C, C30A
DNA 1: CAATCTGAATTCCGGTCTCCC
DNA 2: TGGTGGCTACGACGGGATT
B27: CUGCCGC (DNA:RNA)
RNA: B1 RNA with U25C, A27G, G28C, G31C
DNA 1: CAATCTGAATTCCGGTCTCCC
DNA 2: TGGTGGCTACGACGGGATT
B28: UACUCGG (DNA:RNA)
RNA: B1 RNA with U26A, A27C, G28U
DNA 1: CAATCTGAATTCCGGTCTCCC
DNA 2: TGGTGGCTACGACGGGATT
B29: CAGGGUU (DNA:RNA)
RNA: B6 RNA with C26A, C27G, A28G, A29G, C30U, C31U
DNA 1: CAATCTGAATTCCGGTCTCCC
DNA 2: TGGTGGCTACGACGGGATT
B30: CCUACAU (DNA:RNA)
RNA: B6 RNA with C27U, A29C, C30A, C31U
DNA 1: CAATCTGAATTCCGGTCTCCC
DNA 2: TGGTGGCTACGACGGGATT
B31: UGUCUCG (DNA:RNA)
RNA: B1 RNA with U26G, A27U, G28C, C29U, G30C
DNA 1: CAATCTGAATTCCGGTCTCCC
DNA 2: TGGTGGCTACGACGGGATT

This test addresses T1, RBFOX1 RRM RbFoxmut (Fox-RRM*) (Homo sapiens, UniProt Q9NWB1 109-208, R118D;E147R;N151S;E152T).
T1 sequence: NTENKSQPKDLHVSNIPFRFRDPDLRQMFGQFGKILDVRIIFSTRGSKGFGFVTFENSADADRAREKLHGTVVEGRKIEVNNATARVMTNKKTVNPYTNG
Briefly: EMSA; HiTS-Eq, 1 nM pool, 10 min; buffer printed only for the single-RNA assays: 10 mM Tris pH 7.5, 150 mM NaCl, 3.4 mM EDTA, 0.001% NP-40, 30 C. The following applies: tags: His6 N-terminal (pET28a); label: 5' 32P. The method, boiled down: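 Relative association constants, normalised to the cognate motif, were derived by comparing read counts of each RNA species with those of the control reaction. The RNA sequenced was the free fraction, separated by 8% native PAGE after a 10 min equilibration in 50 µL of 1 nM 5′-radiolabelled RNA (7 randomized nucleotides) with increasing concentrations of purified wild-type or mutant RbFox RRM.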
For B1, the binding signal was 0.0965 KA relative to UGCAUGU. B2: the binding signal is 0.108 KA relative to UGCAUGU. Turning to B3, the binding signal was 0.0808 KA relative to UGCAUGU. Under B4 stands 0.0952 KA relative to UGCAUGU; under B5, 0.0761 KA relative to UGCAUGU. Under B6 stands 0.0535 KA relative to UGCAUGU.

For B7, the binding signal was 0.0608 KA relative to UGCAUGU. Under B8 stands 0.118 KA relative to UGCAUGU; under B9, 0.116 KA relative to UGCAUGU. Turning to B10, the binding signal is 0.146 KA relative to UGCAUGU. In the case of B11 it was 0.126 KA relative to UGCAUGU; in that of B12, 0.462 KA relative to UGCAUGU; in that of B13, 0.68 KA relative to UGCAUGU. Consider B14, for which the binding signal is 0.187 KA relative to UGCAUGU. On to B15, for which the binding signal was 0.133 KA relative to UGCAUGU. In the case of B16 it was 0.371 KA relative to UGCAUGU; in that of B17, 0.166 KA relative to UGCAUGU.

B18: the binding signal is 0.361 KA relative to UGCAUGU. B19: the binding signal was 0.164 KA relative to UGCAUGU. In the case of B20 it was 0.315 KA relative to UGCAUGU; in that of B21, 0.129 KA relative to UGCAUGU; in that of B22, 0.138 KA relative to UGCAUGU. In the case of B23, the binding signal is 0.224 KA relative to UGCAUGU.

In the case of B24, the binding signal is 0.0619 KA relative to UGCAUGU. Under B25 stands 0.102 KA relative to UGCAUGU; under B26, 0.0884 KA relative to UGCAUGU. Turning to B27, the binding signal is 0.116 KA relative to UGCAUGU. In the case of B28 it was 0.0779 KA relative to UGCAUGU. Regarding B29, the binding signal was 0.106 KA relative to UGCAUGU. Under B30 stands 0.0881 KA relative to UGCAUGU. Under B31 stands 0.32 KA relative to UGCAUGU.

These data come from article PMC9911399, “Two distinct binding modes provide the RNA-binding protein RbFox with extraordinary sequence specificity”.
